In all, about 48,000 compounds went through this assay and about 13,000 (27%) showed an effect of 50% or more. Some of the results follow.

The assay deals with Wolbachia pipientis. The assay can be described thus: Anti-Wolbachia Cell-Based Screen. Format: functional. On the set-up: scale not given: in the data most compounds retested in dose-response had high values. The note with it: 5 µM.
For the molecule `Cc1nc(C)n(CC2CN(CCCOc3ccccc3C)CCO2)n1` (stereo unspecified), the “Percent Effect” value is recorded as -2.427%.
Regarding `CN(C)CCCN(C)c1nccc(N2CCN[C@H]3CS(=O)(=O)C[C@H]32)n1`, the “Percent Effect” value is on record as -10.75%.
As for `O=C(O)C(F)(F)F.O=C(c1cscn1)N1CCc2ncnc(-c3cccnc3)c2CC1`, the “Percent Effect” value is reported as 99.58%.
On to `Cc1cncc(CN2C[C@@H](O)[C@H](Oc3ccccc3)C2)c1`, for which the “Percent Effect” value was determined as 132.9%.
Turning to `O=C(c1cnccn1)N1CCCC2(CCCN2Cc2cccnc2)C1` (stereo unspecified), the “Percent Effect” value came out at 8.648%.
With `Cc1nccc(C2CCCN(S(=O)(=O)N3CCOCC3)C2)n1` (stereo unspecified), the “Percent Effect” value is recorded as 96.21%.
With `O=C(CC(F)(F)F)N1C[C@H]2CN(CC3CC3)C(=O)[C@H]2C1`, the “Percent Effect” value is reported as -26.88%.
As for `N#Cc1cccc(CNCCNC(=O)Cc2cccc(F)c2)c1`, the “Percent Effect” value came out at 98.51%.
For the molecule `CCNc1cc2c(nn1)CCN(C(=O)c1ccc(NC3CC3)nc1)C2`, the “Percent Effect” value came to 18.68%.
Turning to `Cc1cccc(C2CCCN(C(=O)c3ccncc3)C2)n1` (stereo unspecified), the “Percent Effect” value is 137.8%.
Turning to `Cc1ccc(N2CC[C@H]3CO[C@H](CN(C)Cc4ccco4)[C@H]3C2)nn1.O=C(O)C(F)(F)F.O=C(O)C(F)(F)F`, the “Percent Effect” value worked out at 95.46%.
`O=C(c1ccc2c(c1)OCO2)N1CCC(Nc2cccnn2)CC1`: the “Percent Effect” value is recorded as 90.41%.
For the molecule `O=C(NCCOc1ccc2c(c1)OCO2)C1CC(=O)N(C2CC2)C1` (stereo unspecified), the “Percent Effect” value was 106.6%.
Then `Cc1cc(-c2cc(F)ccc2C(=O)O)nc(C2CCCN(C)C2)n1` (stereo unspecified), with 126.1%; and `CSc1cccc(CN(C)C(=O)C2CC(=O)N(CCN(C)C)C2)c1` (stereo unspecified), with 0.2115%.
Then `COCCN(Cc1ccco1)Cc1nc(-c2ccsc2)no1`, with 17.38%; and `O=C1CO[C@H](c2ccc(NS(=O)(=O)c3ccccc3)cc2)[C@@H](CO)N1`, with -4.896%.
Consider `COc1ccc(Oc2cccc(C#N)n2)cc1CN1CCCC1`, for which the “Percent Effect” value amounted to -5.576%.
The value for `CC(NC(=O)NCc1ccc(Cl)s1)c1ccccn1` (stereo unspecified) was 3.359%; that for `CCNC(=O)c1ccc(N2CCCC(c3nccn3C(C)C)C2)nc1` (stereo unspecified) was -0.11%.
The value for `Cc1cccc(CN2CCN(c3nc(CO)cs3)CC2)c1` was -5.528%; that for `CNc1ncc(CN(C)C(=O)CCc2cc3n(n2)CCCNC3)cn1` was -7.945%.
In the case of `O=C(Nc1cc(CSCCO)ccn1)c1ccc(Cl)o1`, the “Percent Effect” value was -51%.
On to `CCOCC1CN(CCN2CCCCC2)Cc2cnn(C)c21.O=C(O)C(F)(F)F.O=C(O)C(F)(F)F.O=C(O)C(F)(F)F` (stereo unspecified), for which the “Percent Effect” value is on record as 3.922%.
Then `Cn1nc2c(cc1=O)CN(Cc1nnc(-c3ccco3)o1)CC2`, with -2.817%.
The value for `CCc1nc(CN2CCCC(NCc3nc4cccnc4[nH]3)C2)no1` (stereo unspecified) was -2.824%.
As for `Cc1nn(C)c2nc(N3CCC(C(O)Cc4ccccc4)CC3)sc12` (stereo unspecified), the “Percent Effect” value is -11.76%.
With `CCCc1ccc(CN2CCN(C(=O)C(C)C)[C@@H]3CS(=O)(=O)C[C@@H]32)o1`, the “Percent Effect” value was 2.422%.
Take `CC1(C(=O)N2CCOCC2)CN(Cc2ccccn2)CCO1` (stereo unspecified): the “Percent Effect” value is recorded as -10.18%.
On to `Cc1cccc(CN2CC[C@@H]3[C@@H](CO[C@H]3CNc3ncccn3)C2)n1.O=C(O)C(F)(F)F.O=C(O)C(F)(F)F.O=C(O)C(F)(F)F`, for which the “Percent Effect” value is reported as 100.3%.
On to `COc1c(C2CCCN2C(=O)c2ccc(C#N)cc2)c(C)nn1C` (stereo unspecified), for which the “Percent Effect” value stood at 98.09%.
`CCC(=O)NCC(Cc1cccc(F)c1)n1cccc1` (stereo unspecified): the “Percent Effect” value is -1.872%.
On to `CCc1nc(CNC(C)(CO)C2CCCCC2)no1` (stereo unspecified), for which the “Percent Effect” value is reported as 105.4%.
As to `COc1ccc(-n2ccc(C(=O)N3CCN(C)CC3C)n2)cc1` (stereo unspecified), the “Percent Effect” value is -4.695%.
For `N#Cc1ccc(N2CCCC3(CCN(c4cccnc4)CC3)C2)cc1.O=C(O)C(F)(F)F`, the “Percent Effect” value is on record as 32.72%.
Regarding `Cc1nc(C2CCCN2CC(=O)N(Cc2ccsc2)C2CC2)no1` (stereo unspecified), the “Percent Effect” value came to -3.982%.
Then `Cc1cc(NC(=O)Cc2ccccc2O)cnc1N1CCCCC1`, with 13.35%; and `COCCN1CCC(CNC(=O)C2(c3ccccc3)CCC2)C1` (stereo unspecified), with 100.1%.
As to `CN(CCCNc1cc(N2CCCC2CO)ncn1)S(C)(=O)=O` (stereo unspecified), the “Percent Effect” value is on record as -14.7%.
Consider `CC(=O)c1cccc(OCCCC(=O)N(C)CCC(F)(F)F)c1`, for which the “Percent Effect” value was determined as 2.017%.
For the molecule `COc1ccc(CCC(=O)Nc2ccncc2C)cc1`, the “Percent Effect” value is recorded as 3.309%.
For the molecule `CN(C)C(=O)c1n[nH]c2c1CN(CC1CCCCC1)C2.O=C(O)C(F)(F)F.O=C(O)C(F)(F)F`, the “Percent Effect” value was 93.81%.
For `COc1ccc(CNCc2c(C)nn(C)c2N2CCOCC2)cc1`, the “Percent Effect” value worked out at 6.012%.
As for `O=C(CCc1ccc2c(c1)OCO2)N1CCCC(n2cccn2)C1` (stereo unspecified), the “Percent Effect” value is -13.74%.
Regarding `Cn1cc(Br)cc1C(=O)NCC(C)(O)c1ccsc1` (stereo unspecified), the “Percent Effect” value is listed as -10.72%.
For `Cc1oc(C)c(C(=O)N2CCN(Cc3cscn3)CC2)c1C`, the “Percent Effect” value is reported as 159.3%.
For `Cc1n[nH]cc1CNCc1cccc(OCC(F)(F)F)c1.Cl`, the “Percent Effect” value was found to be -11.93%.
Consider `Cc1nc(CN2CCC(CNC(=O)NCCC3CCC3)CC2)oc1C`, for which the “Percent Effect” value worked out at -2e-14%.
On to `Cc1noc(C)c1CN(C)Cc1nc(N)c2ccccc2n1`, for which the “Percent Effect” value is reported as -15.35%.
Take `Clc1cccc(-c2cccc(N3CCC(NC4CCOCC4)CC3)c2)c1`: the “Percent Effect” value stood at 91.89%.
Regarding `CC(=O)Nc1ccc(/C=C/c2ncc(C(=O)O)s2)cc1`, the “Percent Effect” value is reported as 35.4%.
Then `CCSc1nnc(N2CCN(c3ccccc3)CC2)s1`, with -16.68%.
On to `Cc1nc(C)c(C)c(N(C)CCCc2nccn2C)n1`, for which the “Percent Effect” value was 1.22%.
The value for `CC(C)N1c2sc(-c3ccsc3)nc2CC1C(=O)NC1CCCC1` (stereo unspecified) was 65.31%; that for `Cc1cc2ncc(CN(C)C)c(C3CCN(C)CC3)n2n1` was 76.44%.
The value for `CCc1ccc(C(=O)NC(C)c2ccc(S(C)(=O)=O)c(F)c2)o1` (stereo unspecified) was 2.681%; that for `CS(=O)(=O)N1C[C@@H]2CC[C@H](C1)N(C/C=C/c1ccc(F)cc1)C2` was -3.791%; that for `Cc1nc(C)n(CC2CCCN(c3ncnc4ccsc34)C2)n1` (stereo unspecified) was -4.048%.
As for `O=C(CN1C(=O)CCNC1=O)N1CCC2(CCc3ccccc32)CC1`, the “Percent Effect” value amounted to -1.469%.
On to `Cn1ncc2c(N3CCN(CCO)CC3)nc(C3CCCC3)nc21`, for which the “Percent Effect” value is listed as 1.132%.
Take `O=C(NCc1cccs1)[C@H]1CC[C@@H]2[C@@H](CCN2c2ncccn2)O1.O=C(O)C(F)(F)F`: the “Percent Effect” value worked out at 16.99%.
In the case of `Fc1ccc(F)c(CN2CCC(c3cnccn3)CC2)c1`, the “Percent Effect” value was 76.33%.
Then `CC(C)(C)CC(=O)NCC1CCCS1` (stereo unspecified), with -1.096%.
As to `Cc1cc(CS(=O)(=O)NC2CCCc3ccccc32)on1` (stereo unspecified), the “Percent Effect” value is given as -2.074%.
Turning to `CC(C)C(=O)N1CCC(c2nc3ccccn3c2NC(C)(C)C)CC1`, the “Percent Effect” value was 120.3%.
For `Cc1ncc2c(n1)CN(CC(O)COc1ccc(C#N)cc1)CC2` (stereo unspecified), the “Percent Effect” value is -6.644%.

Source of the values: ChEMBL document CHEMBL3988442, “University of Dundee, Small-Polar-MMV Screening Library” (2021).
